Compounds without any hit were thinned out: in the full panel of roughly 83,000, 20% have a hit.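 In brief: 96-well plates, 48 h treatment, single concentration, percent growth endpoint.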 Calls of active or inactive are those of the source. The calls were made as follows: active = growth percent below 10; inactive = the rest.
How the values were obtained:
Test in all cases: NCI-60 one-dose screen, 48 h (100 = growth as untreated, 0 = no growth, -100 = all killed)
Conditions in all cases: 10 µM unless noted
HCT-15 colon = test system: HCT-15 colon
HT29 colon = test system: HT29 colon
SNB-75 CNS = test system: SNB-75 CNS
SNB-19 CNS = test system: SNB-19 CNS
U251 CNS = test system: U251 CNS
PC-3 prostate = test system: PC-3 prostate
UACC-62 melanoma = test system: UACC-62 melanoma
LOX IMVI melanoma = test system: LOX IMVI melanoma
SK-MEL-28 melanoma = test system: SK-MEL-28 melanoma

Measured: growth

CCCOc1cc2ccccc2cc1C(=O)Nc1nc(N)c2c(ccc3nccc32)[nH]1
active: HCT-15 colon -44.7% | HT29 colon -63.3% | SNB-75 CNS -90.3% | SNB-19 CNS -76.4% | U251 CNS -83.5% | PC-3 prostate -27.9% | UACC-62 melanoma -81% | LOX IMVI melanoma -73.7% | SK-MEL-28 melanoma -84.9%

COc1ccc(-c2n[nH]nc2-c2csc3ccccc23)cc1OC
active: HT29 colon 8.59% | SNB-75 CNS 1.72%
inactive: HCT-15 colon 16.4% | SNB-19 CNS 30.4% | U251 CNS 22.1% | PC-3 prostate 27.8% | UACC-62 melanoma 27.7% | LOX IMVI melanoma 24.2% | SK-MEL-28 melanoma 50.2%

COc1cccc(/C=C2\Oc3cc(OCCN4CCCC4)ccc3C2=O)c1
inactive: HCT-15 colon 67% | HT29 colon 35.2% | SNB-75 CNS 87.3% | SNB-19 CNS 102% | U251 CNS 92.1% | PC-3 prostate 83.6% | UACC-62 melanoma 106% | LOX IMVI melanoma 76.1% | SK-MEL-28 melanoma 102%

CCC(=O)c1ccc(Cl)s1
inactive: HCT-15 colon 105% | HT29 colon 96.9% | SNB-75 CNS 91.4% | SNB-19 CNS 102% | U251 CNS 94.6% | PC-3 prostate 98.4% | UACC-62 melanoma 106% | LOX IMVI melanoma 107% | SK-MEL-28 melanoma 99.6%

Source: PubChem BioAssay (NCI)
